Data from PubChem BioAssay (NCI).
Several values for one entry are separate records, joined by “and”; a condition that tells them apart may be missing. Equal values may be shown once. The panel holds about 83,000 compounds, 20% with a hit somewhere; the sample as a whole holds those more often.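 Testing used 96-well plates and a 48-hour single-concentration exposure. Example: -40 means 40% of the starting cells died.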 Unmarked numbers belong to inactive results. Activity calls are given as the source filed them. The calls were made as follows: active = growth percent below 10; inactive = the rest.

system: MDA-MB-468 breast; experiment: NCI-60 one-dose screen, 48 h (100 = growth as untreated, 0 = no growth, -100 = all killed); conditions: 10 µM unless noted

| Compound | growth |
| --- | --- |
| O=c1[nH]c(=O)n(C2C[C@H](O)[C@@H](CO)O2)cc1C(F)(F)F (stereo not given in full) | 117% |
| Nc1nc(-c2cccc([N+](=O)[O-])c2)c(N=Nc2ccccc2Cl)s1 | 55.2% |
| COc1cc(Cl)cc(-c2nn(-c3cccc(NC(=O)c4ccc(N5CCOCC5)c(C(F)(F)F)c4)c3)cc2-c2ccncc2)c1 | 50.2% |
| COc1ccc(NC(=O)CSc2nc3ccc(Cl)cc3c(=O)n2-c2ccccc2C(F)(F)F)c(OC)c1OC | 79.6% |
| O=C1/C(=C/c2ccc3c(c2)OCO3)SC(=S)N1CCc1ccc(O)cc1 | 67.8% |
| Clc1ccc(Nc2scc3[n+]2CCC3)cc1 | 86.3% |
| CC(=O)N(C)c1ccc(Nc2ccc(Nc3ccc(N(C)C(C)=O)cc3)c3c2C(=O)c2ccccc2C3=O)cc1 | 30.9% |
| CC(=O)N1CCN(CCNC(=O)n2cc(-c3ccncc3)c(-c3ccc(O)c(Cl)c3)n2)CC1 | 112% |
| CCCCC(=O)c1ccco1 | 95.1% |
| O=C1/C(=C/c2ccc(Cl)cc2)CN(C(=O)CCN2CCC(=NO)CC2)C/C1=C\c1ccc(Cl)cc1 | -65.3% (active) |
| O=C(CCCN1CCC(O)(c2ccc(Br)cc2)CC1)c1ccc(F)cc1 | 49.2% |
| CCOc1ccc(N=C(C)Nc2ccc(OCC)cc2)cc1 | 116% |
| CCOC(=O)Oc1c(OC)cc(C(=O)c2ccc(OC)c(OC(=O)CCl)c2OC)cc1OC | 0.206% (active) |
| Cc1cc(C)n(Nc2nc3ccccc3[nH]c2=O)c(=O)c1C#N | 90.8% |
| OC1CCN(CCCOc2c3ccc(Cl)cc3nc3c2oc2ccc(Cl)cc23)CC1 | 1% (active) |
| COc1ccc2c(=O)cc(C(Cl)(Cl)Cl)oc2c1 | -81.2% (active) |
| COc1cccc(-c2ccc3c(c2)NC(=O)/C3=C\c2ccc[nH]2)c1 | 3.08% (active) |
| O=C(Nc1cccc(-n2ccc3c(NC(=O)c4ccccc4)nccc32)c1)c1cc(N2CCOCC2)cc(C(F)(F)F)c1 | -32.3% (active) |
| COc1ccc(C(C)=O)cc1S(=O)(=O)Nc1c(N)nc(SC)[nH]c1=O | 97.6% |
| O=C(N/N=C\c1cc(Cl)ccc1[N+](=O)[O-])c1ccco1 | 58.5% |

| Compound | growth |
| --- | --- |
| COc1ccc2c(c1)sc1nc(-c3ccccc3)c(-c3ccc(O)c(OC)c3)n12 | 107% |
| CC1=C2[C@@H](CC1)[C@]1(C)O[C@@](C3CC3)(C[C@H]1OC(=O)CO)[C@H]2OC(=O)/C=C/c1ccccc1 | 83% |
| O=C1c2ccccc2-c2c1c1cccnc1c(=O)n2C[C@H](O)CO | 88.4% |
| N#Cc1c(-c2ccc(C(F)(F)F)cc2)cc(N2CC(O)C2)n2c1nc1ccccc12 | 67.1% |
| COc1cc(CCC[P+](c2ccccc2)(c2ccccc2)c2ccccc2)cc2c1OCO2 | -22.7% (active) |
| CCN(CC)CCCNc1c2ccc(Cl)cc2nc2ccc(OC)cc12 | -34.6% (active) |
| C#CCOC(=O)Nc1ccccc1 | 117% |
| COc1cccc(/C=C/c2c(C(=O)O)cccc2[N+](=O)[O-])c1OC | 108% |
| COC[C@]12CCC(C)(C)C[C@H]1C1=CC[C@@H]3[C@@]4(C)CCCNC(C)(C)[C@@H]4CC[C@@]3(C)[C@]1(C)CC2 | -82.1% (active) |
| CCN(CC)c1ccc2[nH]c3c(C(N)=O)cc(=O)c(=O)c=3oc2c1 | -38.4% (active) |
| CC1(C)[C@@H](O)CC[C@]2(C)[C@H]3CC[C@@H]4[C@H]5[C@H](C(=O)/C=C/c6ccc(C(F)(F)F)cc6)CC[C@]5(CO)CC[C@@]4(C)[C@]3(C)CC[C@@H]12 | 61.9% |
| COc1ccc(CCn2cnn3c(=O)c4ccccc4nc3c2=O)cc1OC | 93.5% and 94.3% |
| CS(=O)(=O)O[C@@H]1C(=O)N(c2cc3c4ccccc4ccc3c3ccccc23)[C@H]1c1ccc(F)cn1 | 30.4% |
| O=C1/C(=C/c2ccccc2)CCC/C1=C\c1ccccc1 | 63.2% |
| CCOc1cc2ncc(C#N)c(Nc3ccc(OCc4ccccn4)c(Cl)c3)c2cc1NC(=O)/C=C/CN(C)C | -35.1% (active) |
| CC1COc2c(N3CCN(C)CC3)c(F)cc3c(=O)c(C(=O)N/N=C/c4cc[nH]c4)cn1c23 (stereo not given) | -9.35% (active) |
| CCCCCCCCCCCCCCCC(=O)NS(=O)(=O)OC[C@H]1O[C@@H](n2cnc3c(N)ncnc32)[C@H](O)[C@@H]1O | -51.5% (active) |
| Cc1c2cnccc2c(C)c2c1c1cc(C(=O)O)ccc1n2C | -7.86% (active) |
| CS(=O)(=O)N(c1cc(-c2ccc3ncnc(Nc4ccc(F)c(Cl)c4)c3c2)cnc1Cl)S(C)(=O)=O | -19.6% (active) |
| O=C1c2ccccc2CCc2ccccc21 | 95.2% |
